About 2,000 (36%) of roughly 5,500 compounds were called active. Another 18% or so got no clear call; they are omitted. This is one part of the list. Unmarked numbers belong to inactive results. Cut-off read from the data, not from the text of the source: active = normalized growth mostly below about 0.91 (no sharp cut-off); inconclusive = no clear call, values can overlap the other calls; inactive = mostly above about 0.92.
Test: chemical genetic growth profiling, strain panel (AID 1159580);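 note: tested at 20 µM; growth read once vehicle control cultures reached saturation at 30 °C; 1 = growth at the plate median or of vehicle wells; lower values mean less growth of the strain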
Settings: S. cerevisiae deletion strains, growth OD
[1] = locus YDL101C, strain DUN1, hits give low values
[2] = locus YHR030C, strain SLT2, hits give low values

## FC(F)(F)c1ccnc(-n2ccc(-c3cccs3)n2)n1
Locus YAL013W, strain DEP1, hits give low values
  normalized growth: 0.94
Locus YBR229C, strain ROT2, hits give low values
  normalized growth: 0.964
Locus YCL061C, strain MRC1, hits give low values
  normalized growth: 0.926
[1]
  normalized growth: 0.916
Locus YDR150W, strain NUM1, hits give low values
  normalized growth: 0.987
Locus YEL061C, strain CIN8, hits give low values
  normalized growth: 0.946
Locus YGR078C, strain PAC10, hits give low values
  normalized growth: 0.973
Locus YGR229C, strain SMI1, hits give low values
  normalized growth: 0.972
[2]
  normalized growth: 0.457 (active)
Locus YHR087W, strain rtc3, hits give low values
  normalized growth: 1.01
Locus YJR043C, strain POL32, hits give low values
  normalized growth: 0.963
Locus YJR075W, strain HOC1, hits give low values
  normalized growth: 0.964
Locus YKL190W, strain CNB1, hits give low values
  normalized growth: 0.952
Locus YLR039C, strain RIC1, hits give low values
  normalized growth: 0.733 (active)
Locus YLR058C, strain SHM2 (second series), hits give low values
  normalized growth: 0.982
Locus YLR085C, strain ARP6, hits give low values
  normalized growth: 0.528 (active)
Locus YLR262C, strain YPT6, hits give low values
  normalized growth: 0.795 (active)
Locus YML094W, strain GIM5, hits give low values
  normalized growth: 0.887
Locus YMR219W, strain ESC1, hits give low values
  normalized growth: 0.995
Locus YMR263W, strain SAP30, hits give low values
  normalized growth: 0.955
Locus YNL128W, strain TEP1, hits give low values
  normalized growth: 0.953
Locus YNL153C, strain GIM3, hits give low values
  normalized growth: 0.955
Locus YNL298W, strain CLA4 (second series), hits give low values
  normalized growth: 0.815 (active)
Locus YNL322C, strain KRE1, hits give low values
  normalized growth: 0.994
Locus YNR030W, strain Alg12, hits give low values
  normalized growth: 0.891
Locus YOL006C, strain TOP1, hits give low values
  normalized growth: 0.64 (active)
Locus YPL055C, strain LGE1, hits give low values
  normalized growth: 0.881
Locus YPL241C, strain CIN2, hits give low values
  normalized growth: 0.9
Locus YPR135W, strain CTF4, hits give low values
  normalized growth: 0.535 (active)

## O=[N+]([O-])c1cc(C(F)(F)F)ccc1-n1ccc(-c2cccs2)n1
Locus YAR019C, strain CDC15, hits give low values
  normalized growth: 0.953
Locus YBL105C, strain PKC1, hits give low values
  normalized growth: 0.952
Locus YBR135W, strain CKS1, hits give low values
  normalized growth: 0.948
Locus YBR136W, strain MEC1, hits give low values
  normalized growth: 0.954
Locus YBR160W, strain CDC28, hits give low values
  normalized growth: 0.956
Locus YDL017W, strain CDC7, hits give low values
  normalized growth: 0.955
Locus YDL028C, strain MPS1, hits give low values
  normalized growth: 0.958
[1]
  normalized growth: 0.959
Locus YDL108W, strain KIN28, hits give low values
  normalized growth: 0.951
Locus YDL132W, strain cdc53, hits give low values
  normalized growth: 0.96
Locus YDL214C, strain PRR2, hits give low values
  normalized growth: 0.88
Locus YDR052C, strain DBF4, hits give low values
  normalized growth: 0.951
Locus YDR054C, strain cdc34, hits give low values
  normalized growth: 0.95
Locus YDR226W, strain ADK1, hits give low values
  normalized growth: 0.952
Locus YDR477W, strain SNF1, hits give low values
  normalized growth: 0.879
Locus YER123W, strain YCK3, hits give low values
  normalized growth: 0.846
Locus YER133W, strain GLC7, hits give low values
  normalized growth: 0.846
Locus YFL009W, strain cdc4, hits give low values
  normalized growth: 0.952
Locus YFL029C, strain CAK1, hits give low values
  normalized growth: 0.952
Locus YFR003C, strain YPI1, hits give low values
  normalized growth: 0.951
Locus YFR019W, strain FAB1, hits give low values
  normalized growth: 0.945
Locus YFR028C, strain CDC14, hits give low values
  normalized growth: 0.952
Locus YGR040W, strain KSS1, hits give low values
  normalized growth: 0.882
Locus YGR052W, strain FMP48, hits give low values
  normalized growth: 0.933
Locus YGR092W, strain DBF2, hits give low values
  normalized growth: 0.754
[2]
  normalized growth: 0.76 (active)
Locus YHR079C, strain IRE1, hits give low values
  normalized growth: 0.87
Locus YHR082C, strain KSP1, hits give low values
  normalized growth: 0.968
Locus YHR205W, strain SCH9, hits give low values
  normalized growth: 0.913
Locus YIL147C, strain SLN1, hits give low values
  normalized growth: 0.957
Locus YJL095W, strain BCK1, hits give low values
  normalized growth: 0.863
Locus YJL128C, strain PBS2, hits give low values
  normalized growth: 0.897
Locus YJL157C, strain FAR1, hits give low values
  normalized growth: 0.84
Locus YJR016C, strain ILV3, hits give low values
  normalized growth: 0.958
Locus YJR066W, strain TOR1 (second series), hits give low values
  normalized growth: 0.839
Locus YJR066W, strain TOR1, hits give low values
  normalized growth: 0.889
Locus YKL048C, strain ELM1, hits give low values
  normalized growth: 0.914
Locus YKL067W, strain YNK1, hits give low values
  normalized growth: 0.88
Locus YKL101W, strain HSL1, hits give low values
  normalized growth: 0.875
Locus YKL193C, strain SDS22, hits give low values
  normalized growth: 0.957
Locus YKL203C, strain TOR2, hits give low values
  normalized growth: 0.919
Locus YLR113W, strain HOG1, hits give low values
  normalized growth: 0.789 (active)
Locus YLR133W, strain CKI1, hits give low values
  normalized growth: 0.88
Locus YLR403W, strain SFP1, hits give low values
  normalized growth: 0.804
Locus YML070W, strain DAK1, hits give low values
  normalized growth: 0.87
Locus YMR001C, strain CDC5, hits give low values
  normalized growth: 0.947
Locus YMR205C, strain PFK2 (second series), hits give low values
  normalized growth: 0.896
Locus YMR277W, strain FCP1, hits give low values
  normalized growth: 0.958
Locus YNL006W, strain LST8, hits give low values
  normalized growth: 0.956
Locus YNL020C, strain ARK1, hits give low values
  normalized growth: 0.861
Locus YNL161W, strain CBK1, hits give low values
  normalized growth: 0.949
Locus YNL183C, strain NPR1, hits give low values
  normalized growth: 0.92
Locus YNL207W, strain RIO2, hits give low values
  normalized growth: 0.947
Locus YNL222W, strain SSU72, hits give low values
  normalized growth: 0.965
Locus YNL307C, strain MCK1 (second series), hits give low values
  normalized growth: 0.862
Locus YOL078W, strain AVO1, hits give low values
  normalized growth: 0.952
Locus YOL136C, strain PFK27, hits give low values
  normalized growth: 0.883
Locus YOR061W, strain CKA2, hits give low values
  normalized growth: 0.827
Locus YOR119C, strain RIO1, hits give low values
  normalized growth: 0.932
Locus YOR231W, strain MKK1, hits give low values
  normalized growth: 0.886
Locus YOR329C, strain SCD5, hits give low values
  normalized growth: 0.947
Locus YPL031C, strain PHO85, hits give low values
  normalized growth: 0.872
Locus YPL153C, strain RAD53, hits give low values
  normalized growth: 0.92
Locus YPL204W, strain HRR25, hits give low values
  normalized growth: 0.885
Locus YPL209C, strain IPL1, hits give low values
  normalized growth: 0.959
Locus YPL256C, strain CLN2, hits give low values
  normalized growth: 0.864
Locus YPR025C, strain CCL1, hits give low values
  normalized growth: 0.95
Locus YPR106W, strain ISR1, hits give low values
  normalized growth: 0.954
Locus YPR111W, strain DBF20, hits give low values
  normalized growth: 0.936
Strain NNK1, hits give low values
  normalized growth: 0.926
Strain TSCII, hits give low values
  normalized growth: 0.955

From PubChem BioAssay AID1159580 (chemical genetic matrix, 2015)
